Measured values published in the supplement of paper PMC12819154, “High-throughput peptide-centric local stability assay extends protein–ligand identification to membrane proteins, tissues and bacteria” (Nature Structural & Molecular Biology, 2025).

UniProt Q92564, sequence (Q92564 whole entry): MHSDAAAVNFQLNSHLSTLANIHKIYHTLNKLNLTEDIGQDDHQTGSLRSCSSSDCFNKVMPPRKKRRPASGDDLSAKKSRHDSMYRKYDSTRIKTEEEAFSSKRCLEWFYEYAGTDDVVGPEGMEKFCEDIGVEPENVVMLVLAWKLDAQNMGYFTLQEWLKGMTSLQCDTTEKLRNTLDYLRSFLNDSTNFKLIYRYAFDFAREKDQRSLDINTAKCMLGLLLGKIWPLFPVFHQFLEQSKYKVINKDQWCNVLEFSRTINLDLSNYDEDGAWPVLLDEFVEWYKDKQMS
UniProt Q9UJV9, sequence (Q9UJV9 whole entry): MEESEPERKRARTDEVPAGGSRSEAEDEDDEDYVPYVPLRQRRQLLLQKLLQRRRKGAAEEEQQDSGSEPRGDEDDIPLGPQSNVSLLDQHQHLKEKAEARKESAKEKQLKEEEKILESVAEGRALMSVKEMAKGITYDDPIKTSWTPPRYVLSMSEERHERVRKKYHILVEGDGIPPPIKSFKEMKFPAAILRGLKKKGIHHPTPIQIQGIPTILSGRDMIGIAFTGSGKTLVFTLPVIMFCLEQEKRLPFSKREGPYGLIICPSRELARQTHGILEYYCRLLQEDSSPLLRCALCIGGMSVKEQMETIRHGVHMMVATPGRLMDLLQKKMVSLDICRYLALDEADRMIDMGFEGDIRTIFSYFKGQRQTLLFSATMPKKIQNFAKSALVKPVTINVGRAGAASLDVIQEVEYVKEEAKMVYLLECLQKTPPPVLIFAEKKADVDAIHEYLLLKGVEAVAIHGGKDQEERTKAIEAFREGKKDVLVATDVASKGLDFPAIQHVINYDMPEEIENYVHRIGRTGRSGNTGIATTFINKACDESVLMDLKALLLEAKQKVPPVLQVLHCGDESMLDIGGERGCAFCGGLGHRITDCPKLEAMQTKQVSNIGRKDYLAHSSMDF
UniProt P13861, sequence (P13861 whole entry): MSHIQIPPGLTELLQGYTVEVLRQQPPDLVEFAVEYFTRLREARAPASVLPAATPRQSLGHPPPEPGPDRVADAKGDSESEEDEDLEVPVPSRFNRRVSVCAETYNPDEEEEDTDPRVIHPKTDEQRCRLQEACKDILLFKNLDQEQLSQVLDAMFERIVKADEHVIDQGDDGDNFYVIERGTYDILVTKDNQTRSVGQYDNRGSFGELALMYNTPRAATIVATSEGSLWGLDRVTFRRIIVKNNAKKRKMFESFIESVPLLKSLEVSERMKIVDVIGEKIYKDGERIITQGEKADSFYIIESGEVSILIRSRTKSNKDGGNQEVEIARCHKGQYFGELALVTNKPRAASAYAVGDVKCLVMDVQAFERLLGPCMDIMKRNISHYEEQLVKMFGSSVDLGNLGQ
UniProt Q13555, sequence (Q13555 whole entry): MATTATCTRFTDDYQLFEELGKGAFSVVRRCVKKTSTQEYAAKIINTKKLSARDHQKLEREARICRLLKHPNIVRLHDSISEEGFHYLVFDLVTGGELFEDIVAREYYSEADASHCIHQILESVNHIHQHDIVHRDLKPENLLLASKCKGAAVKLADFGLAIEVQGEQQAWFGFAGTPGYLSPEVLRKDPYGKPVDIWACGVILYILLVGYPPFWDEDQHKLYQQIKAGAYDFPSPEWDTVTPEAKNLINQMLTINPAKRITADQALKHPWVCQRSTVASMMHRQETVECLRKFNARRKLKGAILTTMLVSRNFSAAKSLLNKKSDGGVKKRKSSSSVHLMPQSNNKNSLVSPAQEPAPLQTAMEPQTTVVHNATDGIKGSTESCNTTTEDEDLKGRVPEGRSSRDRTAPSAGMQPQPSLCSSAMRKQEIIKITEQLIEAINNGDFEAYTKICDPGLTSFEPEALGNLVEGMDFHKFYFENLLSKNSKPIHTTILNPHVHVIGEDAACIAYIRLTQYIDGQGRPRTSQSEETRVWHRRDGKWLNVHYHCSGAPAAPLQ
UniProt Q9BTE7, sequence (Q9BTE7 whole entry): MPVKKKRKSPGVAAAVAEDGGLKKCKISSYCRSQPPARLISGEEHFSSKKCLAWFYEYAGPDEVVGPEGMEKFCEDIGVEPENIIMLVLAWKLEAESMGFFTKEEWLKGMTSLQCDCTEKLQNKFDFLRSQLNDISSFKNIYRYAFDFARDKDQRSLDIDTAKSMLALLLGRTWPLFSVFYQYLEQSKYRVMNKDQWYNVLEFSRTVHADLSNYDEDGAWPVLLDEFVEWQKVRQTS
UniProt Q8IVT5, sequence (Q8IVT5 whole entry): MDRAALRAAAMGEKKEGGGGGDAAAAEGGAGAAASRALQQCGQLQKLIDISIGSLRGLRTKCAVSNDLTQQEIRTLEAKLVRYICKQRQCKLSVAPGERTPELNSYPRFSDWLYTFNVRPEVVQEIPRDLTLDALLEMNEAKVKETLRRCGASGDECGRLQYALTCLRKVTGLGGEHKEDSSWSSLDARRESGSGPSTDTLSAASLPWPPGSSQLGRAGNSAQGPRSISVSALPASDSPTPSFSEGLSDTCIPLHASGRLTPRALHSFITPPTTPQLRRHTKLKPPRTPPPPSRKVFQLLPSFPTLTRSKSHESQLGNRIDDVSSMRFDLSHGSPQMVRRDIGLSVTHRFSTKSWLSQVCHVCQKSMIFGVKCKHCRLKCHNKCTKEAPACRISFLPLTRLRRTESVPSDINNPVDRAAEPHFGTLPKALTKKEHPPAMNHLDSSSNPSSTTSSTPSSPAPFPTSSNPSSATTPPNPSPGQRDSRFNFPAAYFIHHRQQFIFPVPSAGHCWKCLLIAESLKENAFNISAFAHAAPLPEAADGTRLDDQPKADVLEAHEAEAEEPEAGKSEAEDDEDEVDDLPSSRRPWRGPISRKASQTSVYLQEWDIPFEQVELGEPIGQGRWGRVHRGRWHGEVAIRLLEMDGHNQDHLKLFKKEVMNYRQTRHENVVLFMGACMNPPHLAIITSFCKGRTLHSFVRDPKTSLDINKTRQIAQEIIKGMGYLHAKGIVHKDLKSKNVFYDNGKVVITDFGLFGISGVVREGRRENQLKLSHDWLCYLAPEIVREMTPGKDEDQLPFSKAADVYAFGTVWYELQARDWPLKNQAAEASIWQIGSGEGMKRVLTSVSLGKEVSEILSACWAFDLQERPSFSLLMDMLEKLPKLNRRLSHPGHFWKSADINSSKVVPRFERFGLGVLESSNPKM
UniProt Q9UL54, sequence (Q9UL54 whole entry): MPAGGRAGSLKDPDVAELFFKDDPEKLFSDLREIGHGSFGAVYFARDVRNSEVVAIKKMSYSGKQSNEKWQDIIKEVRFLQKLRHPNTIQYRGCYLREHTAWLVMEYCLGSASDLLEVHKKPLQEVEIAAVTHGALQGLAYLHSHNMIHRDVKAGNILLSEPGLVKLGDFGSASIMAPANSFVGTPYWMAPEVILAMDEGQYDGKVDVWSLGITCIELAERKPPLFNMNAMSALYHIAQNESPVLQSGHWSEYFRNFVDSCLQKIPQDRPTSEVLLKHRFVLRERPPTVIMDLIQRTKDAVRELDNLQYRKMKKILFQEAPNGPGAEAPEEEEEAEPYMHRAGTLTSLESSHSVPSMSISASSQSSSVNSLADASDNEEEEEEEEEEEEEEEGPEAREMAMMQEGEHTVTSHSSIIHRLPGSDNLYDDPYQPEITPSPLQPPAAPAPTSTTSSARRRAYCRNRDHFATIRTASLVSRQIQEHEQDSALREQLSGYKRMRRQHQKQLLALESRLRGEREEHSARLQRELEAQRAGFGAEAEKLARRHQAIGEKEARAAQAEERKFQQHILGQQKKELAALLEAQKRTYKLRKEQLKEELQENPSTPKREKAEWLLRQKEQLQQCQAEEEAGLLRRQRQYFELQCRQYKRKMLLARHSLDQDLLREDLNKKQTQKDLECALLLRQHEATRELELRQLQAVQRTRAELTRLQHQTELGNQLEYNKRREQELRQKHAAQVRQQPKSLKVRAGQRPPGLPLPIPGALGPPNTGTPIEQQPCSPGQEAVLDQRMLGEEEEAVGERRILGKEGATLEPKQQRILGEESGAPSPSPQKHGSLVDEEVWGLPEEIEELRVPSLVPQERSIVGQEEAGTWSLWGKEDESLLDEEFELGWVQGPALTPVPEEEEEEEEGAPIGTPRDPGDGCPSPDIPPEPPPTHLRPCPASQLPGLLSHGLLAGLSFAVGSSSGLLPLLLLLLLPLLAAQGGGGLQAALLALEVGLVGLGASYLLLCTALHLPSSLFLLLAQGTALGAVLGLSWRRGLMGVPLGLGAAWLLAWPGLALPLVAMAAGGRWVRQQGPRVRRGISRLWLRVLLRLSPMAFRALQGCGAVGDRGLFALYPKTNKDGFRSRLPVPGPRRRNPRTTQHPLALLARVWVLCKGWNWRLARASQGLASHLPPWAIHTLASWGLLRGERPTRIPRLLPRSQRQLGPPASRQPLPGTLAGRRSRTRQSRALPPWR
UniProt Q9UHD2, sequence (Q9UHD2 whole entry): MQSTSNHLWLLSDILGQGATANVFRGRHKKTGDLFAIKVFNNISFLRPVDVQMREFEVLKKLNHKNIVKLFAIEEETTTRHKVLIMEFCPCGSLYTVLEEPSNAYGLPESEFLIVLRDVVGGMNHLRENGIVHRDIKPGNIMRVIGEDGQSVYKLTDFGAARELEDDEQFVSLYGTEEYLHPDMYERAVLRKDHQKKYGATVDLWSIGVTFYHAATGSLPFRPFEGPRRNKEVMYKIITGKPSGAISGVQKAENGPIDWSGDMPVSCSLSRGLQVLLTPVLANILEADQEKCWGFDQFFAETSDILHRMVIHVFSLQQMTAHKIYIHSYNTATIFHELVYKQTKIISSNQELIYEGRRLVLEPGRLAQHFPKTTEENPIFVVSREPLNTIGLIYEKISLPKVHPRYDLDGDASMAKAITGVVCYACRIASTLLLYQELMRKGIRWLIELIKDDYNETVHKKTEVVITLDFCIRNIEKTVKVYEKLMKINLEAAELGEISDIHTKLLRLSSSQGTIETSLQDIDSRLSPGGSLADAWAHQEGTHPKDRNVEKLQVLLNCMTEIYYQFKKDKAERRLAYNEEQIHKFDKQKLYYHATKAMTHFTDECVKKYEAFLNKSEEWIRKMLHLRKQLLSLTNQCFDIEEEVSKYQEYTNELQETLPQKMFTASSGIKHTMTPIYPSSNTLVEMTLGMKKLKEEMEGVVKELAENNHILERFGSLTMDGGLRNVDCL

The targets below were run with CN[C@@H]1C[C@H]2O[C@@](C)([C@@H]1OC)n1c3ccccc3c3c4c(c5c6ccccc6n2c5c31)C(=O)NC4 [staurosporine] (assay: log2 fold change of tryptic peptide abundance, ligand vs vehicle (limited proteolysis) (log2 ratio); higher = more trypsin-susceptible (destabilized)). Conditions: ligand concentration: 20 uM; sample: K562 cleared lysate; digestion: 4 min, 22 C (HT-PELSA RT4min, Orbitrap Astral).
With “UniProt O75582 (peptide sequence: VGIENFELLK, peptide start residue: 44)” the log2 fold change was -0.481.
For “UniProt P19525 (peptide sequence: IGDFGLVTSLK, peptide start residue: 430)”, the log2 fold change was -1.42.
For “IARS (peptide sequence: AVPSWFVR, peptide start residue: 411) (UniProt P41252)”, the log2 fold change was 0.326.
“CDKN1C (peptide sequence: SLFGPVDHEELSR, peptide start residue: 32) (UniProt P49918)” was tested, and the log2 fold change was 1.39.
Target “VIM (peptide sequence: MFGGPGTASRPSSSR, peptide start residue: 14) (UniProt P08670)” has a log2 fold change of 0.344.
“DCUN1D4 (peptide sequence: YAFDFAR, peptide start residue: 144) (UniProt Q92564)” gave a log2 fold change of 1.53.
Work on “DDX41 (peptide sequence: TDEVPAGGSR, peptide start residue: 13) (UniProt Q9UJV9)” yielded a log2 fold change of 0.553.
Target “NUP188 (peptide sequence: HTLNPEETSSVVR, peptide start residue: 331) (UniProt Q5SRE5)” has a log2 fold change of 1.1.
“HERC2 (peptide sequence: TLHSLTQWNGLINK, peptide start residue: 2152) (UniProt O95714)” showed a log2 fold change of -0.746.
With “PRDM15 (peptide sequence: VKREDLEAGGENLVR, peptide start residue: 882) (UniProt P57071)” the log2 fold change was -1.86.
For “RFESD (peptide sequence: EYSSVCVGREDDIK, peptide start residue: 14) (UniProt Q8TAC1)”, the log2 fold change was 0.768.
With “PRKAR2A (peptide sequence: GQYFGELALVTNKPR, peptide start residue: 333) (UniProt P13861)” the log2 fold change was 0.659.
With “UniProt P45983 (peptide sequence: MLVIDASK, peptide start residue: 301)” the log2 fold change was -1.77.
In the case of “TAOK2 (peptide sequence: ERPPTVIMDLIQR, peptide start residue: 284) (UniProt Q9UL54)”, the log2 fold change is reported as -2.3.
In the case of “UniProt P62995 (peptide sequence: SPSPYYSR, peptide start residue: 264)”, the log2 fold change is reported as 1.31.
Target “TBK1 (peptide sequence: VIGEDGQSVYK, peptide start residue: 144) (UniProt Q9UHD2)” has a log2 fold change of -1.75.
In the case of “UniProt P62913 (peptide sequence: KLCLNICVGESGDR, peptide start residue: 19)”, the log2 fold change is reported as -0.237.
“VRK1 (peptide sequence: DILLQGLK, peptide start residue: 322) (UniProt Q99986)” gave a log2 fold change of -0.866.
Work on “CCNB2 (peptide sequence: VAAAASCLSQK, peptide start residue: 308) (UniProt O95067)” yielded a log2 fold change of -1.57.
“USP8 (peptide sequence: SYSSPDITQAIQEEEKR, peptide start residue: 716) (UniProt P40818)” was tested, and the log2 fold change was 1.8.
With “LAMA5 (peptide sequence: TFQLDTAVDRPCAR, peptide start residue: 2918) (UniProt O15230)” the log2 fold change was 1.14.
“CAMK2G (peptide sequence: GAILTTMLVSR, peptide start residue: 302) (UniProt Q13555)” was tested, and the log2 fold change was -1.14.
In the case of “PRKAR2B (peptide sequence: CVGNYDNR, peptide start residue: 211) (UniProt P31323)”, the log2 fold change is reported as 0.866.
For “CCNB1 (peptide sequence: NVVMVNQGLTK, peptide start residue: 386) (UniProt P14635)”, the log2 fold change was -1.47.
Target “BCR (peptide sequence: RAAQAPDGASEPR, peptide start residue: 79) (UniProt P11274)” has a log2 fold change of 0.577.
“NSUN2 (peptide sequence: LAQEGIYTLYPFINSR, peptide start residue: 603) (UniProt Q08J23)” gave a log2 fold change of -0.339.
With “DCUN1D5 (peptide sequence: SMLALLLGR, peptide start residue: 164) (UniProt Q9BTE7)” the log2 fold change was 1.45.
“ULK3 (peptide sequence: VIELPLRPLLSR, peptide start residue: 230) (UniProt Q6PHR2)” was tested, and the log2 fold change was -1.32.
“UniProt Q9Y2K2 (peptide sequence: IGYYEIDR, peptide start residue: 63)” was tested, and the log2 fold change was -3.15.
“MYBBP1A (peptide sequence: VLKGNTAEGCVHETQEK, peptide start residue: 933) (UniProt Q9BQG0)” was tested, and the log2 fold change was 2.16.
Target “UniProt Q9H9C1 (peptide sequence: LLLDLFR, peptide start residue: 239)” has a log2 fold change of -1.26.
Work on “BRAF (peptide sequence: GYLSPDLSK, peptide start residue: 525) (UniProt P15056)” yielded a log2 fold change of 0.499.
Target “XRCC5 (peptide sequence: VDEEQMK, peptide start residue: 326) (UniProt P13010)” has a log2 fold change of -0.825.
Target “UniProt Q15418 (peptide sequence: DILADVNHPFVVK, peptide start residue: 114)” has a log2 fold change of -1.43.
“UniProt Q13043 (peptide sequence: ATATQLLQHPFVR, peptide start residue: 270)” was tested, and the log2 fold change was -3.53.
Target “UniProt P0DMV8 (peptide sequence: LLQDFFNGR, peptide start residue: 349)” has a log2 fold change of 0.293.
For “KSR1 (peptide sequence: LSHDWLCYLAPEIVR, peptide start residue: 771) (UniProt Q8IVT5)”, the log2 fold change was -0.299.
